Screening results (PubChem BioAssay)
Only some compounds are listed: those with a hit (about 7.3% of all), similar ones and a draw of the others.
HCV inhibitor = blocks hepatitis C virus | Huh7.5.1 HCVcc-Cre infection, luciferase reporter, 44 h | Potency, µM (series often up to 41.8 µM), for the others: at the top dose activity change, negative = inhibition, hits mostly inhibitors | actives 3.4% (n = 340,000) | AID 651820; further: potency means the concentration at half of the fitted maximal effect
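Compounds are dispensed onto cells plated 4 h earlier at 1,000 per well, with HCVcc-Cre virus (about 0.5 moi) added next. Following 44 h of culture, luminescent signal is measured for 15 sec after 15 min with substrate at room temperature.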
HCMV antiviral = human cytomegalovirus inhibition; AID 1259415; activity change, negative = inhibition, % at 57.5 µM; HFF cells, HCMV-luciferase reporter, 72 h; stronger effect = lower value; actives 4.5% (n = 410,000); in the data active means activity change below about -60%; inconclusive means no clear call, values can overlap the other calls; inactive means above about -39%
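Inhibition of viral replication was scored as loss of reporter luminescence in HFFs infected with HCMV-luciferase (MOI 1 PFU/cell) for 72 h; compounds tested at 2 doses, normalized to buffer and Salinomycin controls.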
AmpC inh detg = AmpC beta-lactamase inhibition with detergent present; P00811; AmpC hydrolysis of nitrocefin, absorbance 480 nm, 0.01% Triton; Potency, µM (highest dose often 114 µM), for the others: at the highest dose activity change, negative = inhibition, usual class: inhibitors; actives 0.041% (n = 370,000); AID 485294;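 further: potency means the concentration at half of the fitted maximal effect; 0% = no-compound wells and -100% = no-enzyme wells; nearly all actives have a fitted effect of over 25% in size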
Target sequence (P00811 whole entry, looked up): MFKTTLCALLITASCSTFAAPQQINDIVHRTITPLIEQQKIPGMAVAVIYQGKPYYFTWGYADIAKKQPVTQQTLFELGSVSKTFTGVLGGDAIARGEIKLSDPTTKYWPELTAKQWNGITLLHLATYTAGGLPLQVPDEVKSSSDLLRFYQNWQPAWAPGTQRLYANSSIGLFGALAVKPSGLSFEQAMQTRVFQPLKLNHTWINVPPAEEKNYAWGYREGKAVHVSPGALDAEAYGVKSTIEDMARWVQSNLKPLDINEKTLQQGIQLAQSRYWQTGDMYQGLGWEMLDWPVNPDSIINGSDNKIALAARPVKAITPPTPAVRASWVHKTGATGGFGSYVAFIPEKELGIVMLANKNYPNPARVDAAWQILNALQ
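AmpC (5.3 nM in the dispensed reagent) in 20 mM phosphate pH 7.0 with 0.01% (detergent screen) or 0.0001% Triton X-100 was preincubated with compounds for 15 min at room temperature. Nitrocefin was then added from an 800 uM solution, and hydrolysis was followed at 480 nm.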
AmpC no deterg = inhibitors of E. coli AmpC beta-lactamase without detergent; actives 0.52% (n = 330,000); Potency, µM (doses to about 57.1 µM), without a hit: at the top dose activity change, negative = inhibition, actives largely listed as inhibitors; AmpC nitrocefin hydrolysis, absorbance 480 nm, 0.0001% Triton; P00811;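 further: potency means the concentration at half of the fitted maximal effect; plate controls were no compound for no effect and no enzyme for full effect; nearly all actives have a fitted effect of over 20% in size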
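20 mM phosphate pH 7.0 + 0.01% (detergent screen) or 0.0001% Triton X-100; 5.3 nM AmpC reagent; cpd preinc 15 min RT; nitrocefin (800 uM stock) to start; A480 q20 s × 4 min; Activity was normalised to no-enzyme and no-compound control wells.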
FMDV inh = foot and mouth disease virus antiviral activity | FMDV antiviral cell-based qHTS | Potency, µM (titrated, usually from 57.9 µM), inactives show at the top dose activity change, negative = inhibition, actives largely listed as inhibitors | actives 1.2% (n = 410,000); calls by dose curve; tested in HEK293T cells; further: read-out not given here; potency means the concentration at half of the fitted maximal effect; nearly all actives have a fitted effect of over 45% in size
Active calls of the source: *; [ ] = another dose, or the depositor's remark. Unless noted, the call rests on the fitted dose curve; in most records, active means well fitted curve in the direction sought with a large enough effect; inconclusive means small, poorly fitted or top-dose-only effect, or another doubt; inactive means no such curve, though single readings can be large; an effect the other way counts as inactive or inconclusive. Unless noted, on the % scale 0 is the no-effect control and ±100 the full control effect.

Results for N#Cc1nc(-c2cccs2)oc1NCc1ccc(Cl)cc1 ?
HCV inhibitor: 10µM*; HCMV antiviral: -33; AmpC inh detg: 2%; AmpC no deterg: -5%; FMDV inh: 12%

How did Oc1ccccc1N=Cc1sc2ccccc2c1Cl do in these assays?
HCV inhibitor: -26%; HCMV antiviral: -76*; AmpC inh detg: inconclusive; AmpC no deterg: -31%; FMDV inh: 8%

How did COc1cccc(-c2ccc(NC(=O)C3CCCN(Cc4cc(C)[nH]n4)C3)cc2)c1 (centres undefined) do in these assays?
HCV inhibitor: inconclusive; HCMV antiviral: inconclusive; AmpC inh detg: -11%; AmpC no deterg: 67%; FMDV inh: -6%

Results for CNc1ccc(/C=C/C(=O)c2cccc3ccccc23)cc1[N+](=O)[O-] ?
HCV inhibitor: inconclusive; HCMV antiviral: inconclusive; AmpC inh detg: -16%; AmpC no deterg: 28µM*; FMDV inh: inconclusive

How did Cc1cc(Br)ccc1NC(=O)CN(C)C(=O)c1ccccc1OCc1c(C)noc1C do in these assays?
HCMV antiviral: -15; FMDV inh: 3%

Results for COc1ccc(C2=NCCn3c2c2ccc(OC)cc2[n+]3[O-])cc1 ?
HCMV antiviral: 32

Results for COc1cccc(CN(C)C(=O)c2cc(COc3ccc4ncccc4c3)on2)c1 ?
HCV inhibitor: 5.6µM*; HCMV antiviral: -86*; AmpC inh detg: 2%; AmpC no deterg: 50%; FMDV inh: 11µM*

What do the screens show for `CCOc1ccccc1NC(=O)C1CCN(C(=O)Cc2ccccc2)CC1`?
HCV inhibitor: 2.2µM*; HCMV antiviral: -6; AmpC inh detg: 3%; AmpC no deterg: 17%; FMDV inh: -2%

Results for Cc1cc(C)cc(OCC(=O)Nc2c(C)ccc3nsnc23)c1 ?
HCMV antiviral: -11; AmpC inh detg: -1%; FMDV inh: -30%

How did CCOC(=O)COc1ccc([N+](=O)[O-])cc1-c1ccnc2cc(-c3ccc(Cl)cc3)nn12 do in these assays?
HCMV antiviral: 24; AmpC inh detg: -4%; FMDV inh: -16%

What do the screens show for `Cn1c2ccccc2c2cc(C(=O)NNC(=O)CCl)sc21`?
HCV inhibitor: inconclusive; HCMV antiviral: -21; AmpC inh detg: 1%; AmpC no deterg: -6%; FMDV inh: 16µM*

How did C/C=C(/C)C(=O)OC1C(OC(C)=O)[C@@]2(CO)C(O)C[C@@]3(C)C(=CCC4[C@@]5(C)CCC(OC6OC(C(=O)O)[C@@H](O[C@@H]7OC(CO)C(O)C(O)C7O)C(O)[C@H]6O[C@@H]6OC(CO)C(O)C(O)C6O)[C@](C)(CO)C5CC[C@@]43C)C2CC1(C)C (some centres undefined) do in these assays?
FMDV inh: -9%

How did COc1cc(CNc2nc3c(C)cc(C)cc3s2)ccc1O do in these assays?
HCV inhibitor: inconclusive; HCMV antiviral: 23; AmpC inh detg: -10%; AmpC no deterg: -7%; FMDV inh: -19%

What do the screens show for `COc1ccc(N(Cc2ccccc2)C(=O)c2nc(SC)ncc2Cl)cc1`?
HCMV antiviral: -21; AmpC inh detg: 18%; FMDV inh: 0%

What do the screens show for `Cc1cc(C)cc(NC(=O)C(OC(=O)c2ccc(NC(=O)CC#N)cc2)c2ccccc2)c1` (centres undefined)?
HCV inhibitor: -3%; HCMV antiviral: -4; AmpC inh detg: -10%; AmpC no deterg: 11µM*; FMDV inh: -6%

How did Cc1nn(Cc2ccc(Cl)cc2Cl)c(Cl)c1C(=O)NC1CCCc2ccccc21 (centres undefined) do in these assays?
HCV inhibitor: 0%; HCMV antiviral: 26; AmpC inh detg: 9%; AmpC no deterg: -21%; FMDV inh: 20µM*

How did CC(C)(C)N1C(=O)[C@H]2[C@@H](c3ccc(Br)cc3)N3C(=O)N(c4cccc(F)c4)C(=O)[C@@]3(Cc3ccccc3)[C@H]2C1=O do in these assays?
HCV inhibitor: inconclusive; HCMV antiviral: -30; AmpC inh detg: 3%; AmpC no deterg: -3%; FMDV inh: -20%

How did CC(C)(C)C(=O)Oc1cccc(Nc2ncnc3ccccc23)c1 do in these assays?
HCV inhibitor: 1%; HCMV antiviral: -19; AmpC inh detg: 1%; AmpC no deterg: -15%; FMDV inh: -24%
